# Several values for one entry are separate records, joined by “and”; a condition that tells them apart may be missing. Identical values can stand only once. Records with an inconclusive call do not appear. A call without a number means that no potency is given here. Activity calls are given as the source filed them. Calls follow the shape of the dose curve; as a rule, active = well fitted inhibition curve with a large enough effect; inconclusive = small, poorly fitted or top-dose-only effect; inactive = no such curve, though single readings can be large or run the other way.
# Test: Primary qHTS for inhibitors of nuclear receptor binding SET domain protein 2 (NSD2) in an RCH-ACV wild type WT cells (2C) (AID 1645877); also: nearly all actives have a fitted effect of over 70% in size
# Details: RCH-ACV (leukaemia line) NSD2 WT (2C) viability, CellTiter-Glo, 72 h; series mostly up to 44.9 µM
# Source text: Assay Provider: Jonathan D. Licht, MD
# University of Florida College of Medicine, Gainesville, FL
# Mutations in epigenetic regulators are common in relapsed pediatric acute lymphoblastic leukemia (ALL). Here, we uncovered the mechanism underlying the relapse of ALL driven by an activating mutation of the NSD2 histone methyltransferase (p.E1099K). […] Correction of this mutation restored glucocorticoid sensitivity. The transcriptional response to glucocorticoids was blocked in NSD2 mutant cells due to depressed glucocorticoid receptor (GR) levels and the failure of glucocorticoids to autoactivate GR expression. […] Pre-treatment of NSD2 p.E1099K cell lines and PDX samples with PRC2 inhibitors reversed glucocorticoid resistance in vitro and in vivo.
# High-throughput drug screening of isogenic RCH-ACV cell lines was performed at the National Center for Advancing Translational Science (NCATS), National Institutes of Health as previously described (1). Briefly, isogenic RCH-ACV NSD2 p.E1099K mutant (9B) and WT cells (2C) were plated at 500 cells/well in a 1536-well plate with a 72-hour incubation with compounds prior to addition of CellTiter-Glo to assess cell viability. NCATS libraries screened include: NPC, MIPE 5.0, Kinase and NPACT. To determine compound activity in the qHTS assay, the concentration-response data for each sample was plotted and modeled by a four-parameter logistic fit yielding IC50 and efficacy (maximal response) values. The area under the curve (AUC) of the dose-response curve ensures both efficacy (magnitude of cell killing) and potency (concentration that elicits cell killing) are accounted for in the analysis of activity.
# 1. Tobie D Lee, Olivia W Lee, Kyle R Brimacombe, Lu Chen, Rajarshi Guha, Sabrina Lusvarghi, Bethilehem G Tebase, Carleen Klumpp-Thomas, Robert W Robey, Suresh V Ambudkar, Min Shen, Michael M Gottesman, Matthew D Hall. A High-Throughput Screen of a Library of Therapeutics Identifies Cytotoxic Substrates of P-glycoprotein. Mol Pharmacol. 2019, Nov;96(5):629-640.
# Potency is read from the fitted curve at half-maximal effect.
Structure (SMILES),Potency,"activity change, negative = cell killing"
C=C[C@@](C)(O)CC/C=C(\C)C(=O)O[C@@H]1[C@@H]2O[C@]2(C)[C@H]2[C@H](O[C@@H]3O[C@H](CO)[C@@H](O)[C@H](O)[C@H]3O)OC=C[C@@]12O,inactive,–
C[C@H](Nc1ncnc2nc[nH]c12)c1cc2ccc(F)cc2nc1-c1ccccn1,1180 nM (active),–
CC1(CCOC2OC(CO)C(O)C(O)C2O)CCC23OC2(C1)C(O)CC1C(C)(C(=O)O)CCCC13C (stereo not given),inactive,–
Cc1cc(-c2cc(O)ccc2Cl)cc2nnc(Nc3ccc(OCCN4CCCC4)cc3)nc12,2900 nM (active),–
COc1cc(C(=O)OC[C@H]2O[C@@H](Oc3ccccc3/C=C/C(=O)O)[C@H](O)[C@@H](O)[C@@H]2O)cc(OC)c1OC,inactive,–
COc1cc2ncnc(Nc3cccc(O)c3)c2cc1OC,3250 nM (active),–
C=C1CN(Cc2ccc(C(=O)Nc3ccccc3N)cc2)C(=O)c2ccccc21,230 nM (active),–
COc1ncc(Nc2ncc([C@H](C)N3CCN(S(C)(=O)=O)CC3)cc2-c2nc(C)nc(N)n2)cc1F,57.8 nM (active) and 8.3 nM (active),–
COc1cc2occc2c(O[C@@H]2O[C@H](CO)[C@@H](O)[C@H](O)[C@H]2O)c1CCC(=O)O,inactive,–
CCCCNc1ccc(-c2ccc(CN3CCOCC3)cn2)c(NC2CCC(O)CC2)c1 (stereo not given),796 nM (active),–
O=C(Nc1ccccc1)N1CCN(Cc2ccc3ccccc3n2)CC1,inactive,–
O=C1OCc2cc3cccc(O[C@@H]4O[C@H](CO)[C@@H](O)[C@H](O)[C@H]4O)c3c(O)c21,inactive,–
CCC(Nc1ncnc2nc[nH]c12)c1nc2cccc(F)c2c(=O)n1-c1ccccc1 (stereo not given),461 nM (active),–
CC1OC(OC2C(C)OC(OC3C(OC(=O)C45CCC(C)(C)CC4C4=CCC6C7(C)CCC(OC8OC(C(=O)O)C(O)C(O)C8OC8OC(CO)C(O)C(OC9OC(C)C(O)C(O)C9O)C8O)C(C)(CO)C7CCC6(C)C4(C)CC5)OC(CO)C(O)C3O)C(O)C2O)C(O)C(O)C1O (stereo not given),–,3.53% [at 9.23 µM] (inactive)
Cc1ccccc1C#Cc1ccc(CCC(=O)O)cc1,inactive,–
COC(=O)Cc1cc2c(c([N+](=O)[O-])c1)N(C(=O)CC[C@H](N)C(=O)O)CC2,inactive,–
CC(C)S(=O)(=O)N[C@H]1CCOC[C@@H]1c1ccc(-c2ccc(C#N)s2)cc1,inactive,–
CNC(=S)NS(=O)(=O)c1cc(CCNC(=O)c2cc(Cl)ccc2OC)ccc1OC,inactive,–
CC1=CC(=O)CC(C)(C)C1CCC(C)O[C@@H]1O[C@H](CO[C@@H]2OC[C@@H](O)[C@H](O)[C@H]2O)[C@@H](O)[C@H](O)[C@H]1O (stereo not given in full),inactive,–
COc1ccc(C(=O)n2c(C)c(Cc3cccc(O[C@@H](C)C(=O)O)c3)c3cc(OC(F)(F)F)ccc32)cc1,inactive,–

Structure (SMILES),Potency,"activity change, negative = cell killing"
CC1(O)CCCC2(C)C1CCC13CC(CO)C(CCC12)C3 (stereo not given),inactive,–
CC(=O)c1c(O)cc(O[C@@H]2O[C@H](CO)[C@@H](O)[C@H](O)[C@H]2O)cc1O,inactive,–
CCC(COC)n1nnc2c(Nc3ccc(OC)cc3C)nc(C)cc21 (stereo not given),inactive,–
COc1cc2ncnc(N3CCC(Oc4cnc5ccccc5n4)C3)c2cc1OC (stereo not given),145 nM (active),–
C=CC1C(OC2OC(CO)C(O)C(O)C2O)OC=C(C(=O)OC)C1CC1CC(=O)CC(CCc2ccc(O)cc2)O1 (stereo not given),inactive,–
COc1ccc(F)cc1-c1cc(NC(=O)[C@@H]2CCCNC2)ncc1Cl,64.9 nM (active),–
CC(=O)O[C@@H]1[C@@H](O)[C@H](O[C@H]2CC[C@]34C[C@]35CC[C@]3(C)[C@@H]([C@@]6(C)CC[C@@H](C(C)(C)O)O6)[C@@H](O)C[C@@]3(C)[C@@H]5C[C@H](O[C@@H]3O[C@H](CO)[C@@H](O)[C@H](O)[C@H]3O)[C@H]4C2(C)C)OC[C@H]1O,inactive,–
C=C1C[C@]23C[C@H]1CC[C@H]2[C@@]1(C)CCC[C@@]2(C)C(=O)O[C@@H]([C@@H]3O)[C@@H]12,inactive,–
CC1OC(OC2C(C)OC(OC3C(O)C(CO)OC(O[C@H]4CC[C@@]5(C)C(CC[C@]6(C)C5CC=C5C7[C@@H](C)[C@H](C)CC[C@]7(C(=O)O)CC[C@]56C(=O)O)C4(C)C)C3O)C(O)C2O)C(O)C(O)C1O (stereo not given in full),–,-0.67% [at 9.23 µM] (inactive)
Cc1ccc(NC(=O)C(=O)NC2CC(C)(C)NC(C)(C)C2)cc1,inactive,–
CC1(C)CC[C@]2(C(=O)O)CC[C@]3(C)C(=CCC4[C@@]5(C)C[C@@H](O)[C@H](O)C(C)(C)C5CC[C@]43C)C2C1 (stereo not given in full),inactive,–
CC1=CC(=O)[C@H]2C(C)(C)CCC[C@]2(C)[C@@]1(O)CO,inactive,–
COC(=O)N(C)c1c(N)nc(-c2nn(Cc3ccccc3F)c3ncccc23)nc1N,inactive,–
O=C(CSc1nc2c(c(=O)n1-c1ccccc1)SCC2)Nc1ccc(-c2ccccc2)cn1,32.5 nM (active),–
CC(C)c1nc(-c2ccc(NC(=O)Nc3cccc(C(F)(F)F)c3)c3ccccc23)c2c(N)nccn12,1450 nM (active),–
C1CCC[C@H]2CCCN3CC[C@@H](CCCCCC[C@@H]4CCCN5CC[C@@H](CC1)O[C@@H]45)O[C@@H]23,–,-1.13% [at 0.177 µM] (inactive)
COc1ccc(/C=C/C(=O)O[C@@H]2[C@@H](O)[C@H](C)O[C@@H](O[C@H]3[C@@H]4C=CO[C@@H](O[C@H]5O[C@@H](CO)[C@H](O)[C@@H](O)[C@@H]5O)[C@@H]4[C@@]4(CO)O[C@@H]34)[C@@H]2OC(C)=O)cc1,inactive,–
C/C(=C\CCC1(C)C2CCC(C2)C1(C)O)C(=O)O (stereo not given),inactive,–
O=C(CO)[C@@H](O)[C@H](O[C@@H]1O[C@H](CO)[C@H](O)[C@H](O)[C@H]1O)[C@H](O)CO,inactive,–
Cc1nc(Nc2n[nH]c3c2CN(C(=O)NC(CN(C)C)c2ccccc2)C3(C)C)c2sccc2n1 (stereo not given),5.2 nM (active),–

# From PubChem BioAssay (NCATS)
